# From PubChem BioAssay AID624273 (Broad Institute, 2012)
# About 230 (23%) of roughly 1,000 compounds were called active. Roughly 1% stayed inconclusive and do not appear here. The list shows a part of the results. Potency and affinity values are given separately. Unmarked numbers belong to inactive results. The rule behind the calls is not given here.
# Biological target: Long-chain-fatty-acid--AMP ligase FadD28 (Mycobacterium tuberculosis (strain ATCC 25618 / H37Rv)) (UniProt P9WQ59)
# Test: inhibitors of FadD28 bisubstrate probe binding, dose response, biochemical, fluorescence polarization, cherry-pick (AID 624273)
# Details: series mostly up to 50 µM; activity change, negative = inhibition: at the top concentration
# Sequence of Long-chain-fatty-acid--AMP ligase FadD28 (Mycobacterium tuberculosis (strain ATCC 25618 / H37Rv)) (P9WQ59 whole entry, looked up): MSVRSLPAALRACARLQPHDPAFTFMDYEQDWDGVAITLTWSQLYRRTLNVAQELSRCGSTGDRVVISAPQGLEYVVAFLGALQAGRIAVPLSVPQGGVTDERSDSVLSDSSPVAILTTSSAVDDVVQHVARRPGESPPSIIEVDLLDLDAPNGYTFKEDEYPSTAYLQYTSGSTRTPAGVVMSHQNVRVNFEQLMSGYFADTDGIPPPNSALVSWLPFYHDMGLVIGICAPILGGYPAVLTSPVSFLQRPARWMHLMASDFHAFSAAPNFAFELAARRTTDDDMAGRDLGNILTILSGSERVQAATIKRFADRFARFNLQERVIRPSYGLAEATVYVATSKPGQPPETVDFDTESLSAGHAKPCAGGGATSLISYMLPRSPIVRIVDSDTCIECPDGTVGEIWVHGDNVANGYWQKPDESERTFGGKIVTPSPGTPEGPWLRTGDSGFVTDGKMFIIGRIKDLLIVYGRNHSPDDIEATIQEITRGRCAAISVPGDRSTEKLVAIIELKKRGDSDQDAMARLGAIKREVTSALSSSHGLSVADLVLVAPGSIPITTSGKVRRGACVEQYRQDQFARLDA
row,Structure (SMILES),"activity change, negative = inhibition [%]"
1,Cc1nn(C(=O)c2ccco2)c(C)c1Br,-1.79
2,Cc1cc(NC(=O)Nc2cccc3ccccc23)no1,-3.52
3,COc1ccc2nc(-c3ccc(F)cc3)sc2c1,0.629
4,O=C(NC(=S)NCc1nc2ccccc2[nH]1)c1ccccc1F,-0.845
5,Cc1ccc(C(=O)NN2C(=O)/C(=C/c3cccn3C)SC2=S)cc1,-1.32
6,C=CCSc1nc(=O)n2cccc(C)c2n1,-3.79
7,c1ccc(-c2cnn3c(-c4ccccc4)c(-c4ccccc4)nc3n2)cc1,-0.288
8,O=C(COc1ccccc1-c1ccccc1)NCc1cccc(Cl)c1,-0.734
9,COc1ccc(CNCCc2ccc3c(c2)OCO3)cc1Br,-4.77
10,CC(C)c1ccc(NC(=O)CCCC(=O)NCCc2ccccc2)cc1,-4.77
11,CC(C)(C)c1ccc(NC(=O)C(=O)C2C(=O)Nc3ccccc32)cc1 (centres undefined),-1.66
12,COC(=O)c1c(N(S(C)(=O)=O)S(C)(=O)=O)sc2c1CCN(c1ncc(C(F)(F)F)cc1Cl)C2,2.06
13,CCOC(=O)C1=C(C)OC(N)=C(C#N)C1c1cc(F)ccc1F (centres undefined),-0.975
14,Cc1cc(C)n2nc3nc(N4CCCC4)nc(-c4ccccc4)c3c2n1,-2.65
15,CC(=O)NN1C(=O)/C(=C\c2ccc(Br)o2)SC1=S,-22
16,O=C(CSc1nc2ccsc2c(=O)n1Cc1ccc(C(=O)O)cc1)NCc1ccco1,-3.94
17,Cc1nn(CCc2nn[nH]n2)c2nc(-c3ccc(C4CCCCC4)cc3)cc(C(F)(F)F)c12,-13.7
18,O=C(CSc1nc2ccccc2[nH]1)NC1CCCc2ccccc21 (centres undefined),2.68
19,CCOC(=O)c1[nH]nc2c1C(=O)N(CC)C2=O,5.22
20,Cc1cc(-n2c(C)cc(C(=O)COc3ccc(F)c(F)c3)c2C)no1,-2.54
21,COc1ccc(OCC(=O)NNC(=O)C(=O)N2CCCC2)cc1,-2.89
22,COc1ccc(S(=O)(=O)N(C)C[C@H]2Oc3ccc(NC(=O)Nc4ccc5c(c4)OCO5)cc3C(=O)N([C@H](C)CO)C[C@@H]2C)cc1,-13.2
23,O=C(CSc1nnc(CNC(=O)C23CC4CC(CC(C4)C2)C3)n1-c1ccccc1)Nc1ccc(F)cc1,-3.94

row,Structure (SMILES),"activity change, negative = inhibition [%]"
1,CCCCCCCCCCCCC(=O)CCCCC(=O)O,-11.5
2,COc1ccc(OC)c(NC(=O)c2nnn(CCc3ccccc3)c2N)c1,-5.48
3,O=C(COc1ccccc1)Nc1ccc(CN2CCCCC2)cc1,-0.991
4,O=C(Nc1ccc(Cc2ccncc2)cc1)C1CCC(N2C(=O)C3C4C=CC(C4)C3C2=O)CC1 (centres undefined),-6.15
5,COc1ccc(CN2CCC(C(=O)Nc3ccc(Oc4cccnc4)cc3)CC2)c(C)c1C,-2.98
6,COc1ccc(N2CC(C(=O)Nc3cccnc3)CC2=O)cc1 (centres undefined),-4.29
7,COc1ccc(N(CC(=O)NC2CCCCC2)C(=O)CCC(=O)Nc2nc(C)cs2)cc1,-4.81
8,CCOC(=O)CSc1nc(C)c2ccccc2n1,-4.24
9,CCOC(=O)c1ccc(Nc2cc(C)nc(-c3ccccc3O)n2)cc1,4.75
10,CCOC(=O)c1ccc(NS(=O)(=O)c2ccc3c(c2)NC(=O)CCS3)cc1,-11.2
11,COc1cc2[nH]c(Cl)c([N+](=O)[O-])c2cc1OC,-4.27
12,CCC1CCC(C(=O)NNC(=O)c2cc(-c3ccco3)[nH]n2)CC1 (centres undefined),6.66
13,CCOC(=O)C1CCCN(C(=O)c2cc(Nc3ccc(OC)c(OC)c3)nc3ccccc23)C1 (centres undefined),-19.4
14,CCOC(=O)C1CCCN(C(=O)C2c3ccccc3Oc3ccccc32)C1 (centres undefined),-3.5
15,CCCCc1c(O)nc(SCC(=O)N2CCOCC2)n(-c2ccc(OC)cc2)c1=O,-7.17
16,CCOc1ccc(-c2nnc(SCC(=O)N3CCCC3)o2)cc1,0.57
17,Cn1c(=O)c2c(ncn2Cc2ccc(Cl)cc2)n(C)c1=O,-4.35
18,COc1ccc2c(C)cc(SCC(=O)N(C)C3CCS(=O)(=O)C3)nc2c1 (centres undefined),10.8
19,Cc1ccccc1Nc1ccc([N+](=O)[O-])cn1,0.292
20,O=C(COC(=O)c1ccccc1NC(=O)c1ccco1)Nc1ncc(Cl)cc1Cl,-1.69
21,Cn1ccc(C(=O)NC(=S)Nc2ccc([N+](=O)[O-])cc2O)n1,-9.47
22,COc1ccc(C(=O)NNC(=O)C(=O)N2CCCCC2)cc1OC,-1.68
23,Cc1ccccc1CS(=O)(=O)Cc1ccc(C(=O)NCc2ccco2)o1,-2.3

row,Structure (SMILES),"activity change, negative = inhibition [%]"
1,O=C(NCc1n[nH]c(=S)n1-c1ccccc1)c1ccco1,-3.99
2,COc1cccc(C(=O)NCc2ccccc2OC)c1,-1.19
3,COC(=O)c1cc2oc(C)cc2n1CC(=O)N(C)c1ccccc1,-5.85
4,COc1cccc(NCc2cc(=O)oc3cc(-c4ccccc4)c(O)cc23)c1,-4.19
5,COc1ccccc1NC(=O)Nc1cccc(C)n1,-5.5
6,CC(=O)c1cccc(NC(=O)COC(=O)c2ccccc2C)c1,-1.82
7,COc1ccc(C(=O)COC(=O)CNS(=O)(=O)c2ccc(C)cc2)cc1,-11.6
8,O=C(Cn1c(=O)oc2ccccc21)Nc1cccc(Cl)c1,0.08
9,CCOC(=O)Cn1cc(C(=O)c2ccco2)c2ccccc21,5.76
10,COc1ccc(-c2cc(C)no2)cc1S(=O)(=O)N(C)c1cccc(C)c1,-6.11
11,COc1ccccc1C(=O)COC(=O)c1nc2nc(C)cc(C)n2n1,-5.13
12,CCCSC1=N/C(=C\C=C\c2ccco2)C(=O)S1,-0.768
13,CC(C)(C)NC(=O)Cn1nnc(-c2ccccc2Cl)n1,-0.253
14,COc1cccc(NC(=O)Cn2nnc(C(=O)Nc3ccccc3)c2N)c1,-12.1
15,COc1ccc(OC)c(NC(=O)NNC(=O)c2cc3occc3[nH]2)c1,-1.69
16,COc1ccc(CC(=O)OCC(=O)NC(=O)NC23CC4CC(CC(C4)C2)C3)cc1,-18.2
17,Cc1ccc(NC(=O)CN(C)C(=O)c2cc(-c3ccco3)nc3ccccc23)cc1,-8.04
18,CCc1nc(C)cn1S(=O)(=O)c1cc(C)c(OC)c(C)c1C,-6.02
19,Cc1cccc(OCC(=O)N2CCN(C(=O)Cc3ccccc3)CC2)c1,-6.77
20,COc1cccc(OCCn2cc(/C=N/NC(=O)c3ccncc3)c3ccccc32)c1,-1
21,COc1cc(/C=N/NC(=O)Cn2nc([N+](=O)[O-])cc2C)cc(Br)c1OCc1ccccc1,-0.747
22,COc1ccc2c(c1OC)C(=O)N1C2SC(C)(C)[C@H]1C(=O)NCCCOC(C)C (some centres undefined),-1.76
23,Cc1cccc(-n2c(O)c(C=NCCCN3CCOCC3)c3ccccc3c2=O)c1,-1.13
